Test [1] in a line: ATG_GRE_CIS: Attagene CIS-FACTORIAL HepG2 Assay for human Glucocorticoid Response Elements (GRE) (AID 2282947). Particulars: HepG2 GRE cis-reporter, Attagene multiplex mRNA; actives raise or lower the signal. In short, it runs like this:
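Transiently transfected HepG2 cells carrying GRE cis-reporter units (endogenous TF activity) dosed 24 h; reporter mRNA quantified by RT-PCR, 6-FAM labelling, HpaI digestion and capillary electrophoresis. Bidirectional fit versus DMSO baseline.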

A short description of test [2]: ATG_ISRE_CIS: Attagene CIS-FACTORIAL HepG2 Assay for human Interferon Regulatory Factor 1 (IRF1) binding to an Interferon-Stimulated Response Element (ISRE) (AID 2282948). The conditions noted are these: HepG2 ISRE cis-reporter (Attagene), mRNA transcription readout; actives raise or lower the signal. In short, it runs like this:
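HepG2 cells transiently transfected with multiplexed cis-promoter reporter units; after 24 h compound exposure, reporter mRNA quantified by RT-PCR, FAM labelling, HpaI digestion and capillary electrophoresis. Bidirectional fit versus DMSO baseline.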

Test [3] can be described thus: ATG_M_32_CIS: Attagene CIS-FACTORIAL HepG2 Assay for M32 Transcription Factor (Internal Marker) (AID 2282949).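 Also: background control marker of the multiplexed CIS panel rather than a real target.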 The conditions noted are these: HepG2 Attagene cis-factorial M32 reporter, mRNA; actives raise or lower the signal. In short, it runs like this: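 Fluorescent capillary electrophoresis peaks of HpaI-digested, FAM-labelled RT-PCR reporter products give the signal. Source: transiently transfected human liver HepG2 cells, 24 h after chemical dosing; bidirectional fitting against DMSO.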

The nature of test [4]: ATG_M_06_CIS: Attagene CIS-FACTORIAL HepG2 Assay for M06 Transcription Factor (Internal Marker) (AID 2282950). Particulars: HepG2 Attagene CIS-FACTORIAL M06 internal marker reporter; actives raise or lower the signal. In short, it runs like this:
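Cells (HepG2, transiently carrying cis-driven reporter units) receive chemical for 24 h before RNA isolation. Reporter cDNA is PCR-amplified, FAM-labelled by primer extension, HpaI-digested and sized on a capillary analyser.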

The target of test [5] is Hypoxia-inducible factor 1-alpha (Homo sapiens) (UniProt Q16665). Nature of the test: ATG_HIF1a_CIS: Attagene CIS-FACTORIAL HepG2 Assay for human Hypoxia Inducible Factor 1 (HIF1A) (AID 2282951). The conditions noted are these: HepG2 Attagene cis-factorial HIF1a reporter transcription; actives raise or lower the signal. In short, it runs like this: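 Transient MRTU transfection of human HepG2 liver cells, 24 h compound treatment, then total RNA isolation, oligo(dT) reverse transcription, PCR amplification, fluorescent labelling and capillary electrophoresis of reporter fragments. Gain or loss relative to DMSO.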

The target in test [6] is Hepatocyte nuclear factor 6 (Homo sapiens) (UniProt Q9UBC0). Description: ATG_HNF6_CIS: Attagene CIS-FACTORIAL HepG2 Assay for human Hepatocyte Nuclear Factor 6 (HNF6) (AID 2282952). The conditions noted are these: HepG2 Attagene cis-factorial HNF6 reporter transcription; actives raise or lower the signal. In short, it runs like this:
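Transiently transfected HepG2 cells expressing cis-regulated reporter transcription units were exposed to chemical for 24 h in a 24-well format. Reporter transcript abundance was determined by fluorescence capillary electrophoresis.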

Test [7] addresses Heat shock factor protein 1 (Homo sapiens) (UniProt Q00613). Nature of the test: ATG_HSE_CIS: Attagene CIS-FACTORIAL HepG2 Assay for human Heat Shock Transcription Factor 1 (HSE) (AID 2282953). The conditions noted are these: HepG2 HSE cis-reporter, Attagene RNA transcription; actives raise or lower the signal. In short, it runs like this: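 Liver-derived HepG2 cells carry transiently introduced multiple reporter units governed by cis promoters. Reporter RNA measured 24 h post-dose through reverse transcription, PCR amplification, fluorescent labelling and capillary electrophoresis, normalised to DMSO.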

Test [8] in a line: ATG_MRE_CIS: Attagene CIS-FACTORIAL HepG2 Assay for human Metal Responsive Element (MRE) (AID 2282954). Particulars: HepG2 MRE cis-reporter transcription, Attagene multiplex; actives raise or lower the signal. In short, it runs like this:
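HepG2 cells transiently transfected with cis-element-driven reporter units; mRNA measured 24 h after dosing. Reporter transcripts quantified by RT-PCR, FAM labelling, HpaI digestion and capillary electrophoresis; bidirectional fit versus DMSO.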

The nature of test [9]: ATG_PBREM_CIS: Attagene CIS-FACTORIAL HepG2 Assay for human Phenobarbital-responsive Enhancer Module (PBREM) (AID 2282955). The conditions noted are these: HepG2 PBREM cis-reporter, Attagene multiplexed transcription; actives raise or lower the signal. In short, it runs like this:
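Endogenous transcription factors in human liver HepG2 cells drive a PBREM cis-element reporter, whose transcript level after 24 h treatment is quantified by RT-PCR with capillary electrophoresis; activity fitted in both directions against DMSO.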

The target in test [10] is Paired box protein Pax-6 (Homo sapiens) (UniProt P26367). Description: ATG_Pax6_CIS: Attagene CIS-FACTORIAL HepG2 Assay for human Paired Box 6 (PAX6) (AID 2282956). The conditions noted are these: HepG2 CIS-FACTORIAL PAX6 reporter transcription, RNA readout; actives raise or lower the signal. In short, it runs like this:
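HepG2 cells transiently transfected with multiplexed cis-promoter reporter units (endogenous TF activity) were dosed for 24 h. Reporter mRNA was quantified by RT-PCR, 6-FAM labeling, HpaI digestion and capillary electrophoresis; bidirectional fitting versus DMSO baseline.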

Test [11] is described as follows: ATG_PXRE_CIS: Attagene CIS-FACTORIAL HepG2 Assay for human Pregnane X Receptor Element (PXRE) (AID 2282957). Particulars: HepG2 Attagene CIS-FACTORIAL PXRE reporter, mRNA; actives raise or lower the signal. In short, it runs like this: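 Cis-element reporter mRNA in human hepatoma HepG2 cells is measured 24 h post-dosing by RT-PCR, primer-extension labeling and capillary electrophoresis; gain or loss of signal is fitted relative to DMSO.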

Test [12] is described as follows: ATG_Sox_CIS: Attagene CIS-FACTORIAL HepG2 Assay for human SRY-box transcription factor (SOX) (AID 2282960). Particulars: HepG2 Attagene cis-factorial SOX reporter, mRNA; actives raise or lower the signal. In short, it runs like this:
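Endogenous factor activity in human liver HepG2 cells carrying transfected cis-regulated reporter units. RNA taken 24 h post-dose, reverse-transcribed, PCR-amplified and sized by capillary electrophoresis. Gain or loss of signal fitted relative to DMSO.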

For test [13], the target named is Transcription factor Sp1 (Homo sapiens) (UniProt P08047). Description: ATG_Sp1_CIS: Attagene CIS-FACTORIAL HepG2 Assay for human Specificity Protein 1 (Sp1) (AID 2282961). The conditions noted are these: HepG2 Sp1 cis-reporter transcription, actives raise or lower the signal. In short, it runs like this:
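Transient MRTU-transfected HepG2, 24 h compound exposure. Total RNA → oligo(dT) RT → PCR of reporter → 6-FAM primer extension → HpaI digest → CE. Endpoint fitted both directions vs DMSO.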

Test [14] can be described thus: ATG_SREBP_CIS: Attagene CIS-FACTORIAL HepG2 Assay for human Sterol Regulatory Element Binding (SREBP) (AID 2282962). Particulars: HepG2 Attagene cis-factorial SREBP reporter, mRNA; actives raise or lower the signal. In short, it runs like this: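 HepG2 cells transiently transfected with multiplexed cis-element reporter units report endogenous transcription factor activity. After 24 h of chemical exposure, reporter mRNA was quantified by RT-PCR, 6-FAM labelling, HpaI digestion and capillary electrophoresis; bidirectional fits used DMSO as baseline.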

In test [15] the target is Signal transducer and activator of transcription 3 (Homo sapiens) (UniProt P40763). Nature of the test: ATG_STAT3_CIS: Attagene CIS-FACTORIAL HepG2 Assay for human Signal Transducer and Activator of Transcription 3 (STAT3) (AID 2282963). Particulars: HepG2, Attagene cis-factorial STAT3 reporter transcription; actives raise or lower the signal. In short, it runs like this:
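HepG2 cells transiently transfected with multiple cis-element-driven reporter units report endogenous transcription factor activity. After 24 h compound exposure, reporter mRNA is measured by RT-PCR, 6-FAM labelling, HpaI digestion and capillary electrophoresis. Fitted bidirectionally versus DMSO.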

The nature of test [16]: ATG_TA_CIS: Attagene CIS-FACTORIAL HepG2 Assay for human TA Basal Promoter (AID 2282964). Particulars: HepG2 Attagene CIS-factorial TA basal promoter reporter; actives raise or lower the signal. In short, it runs like this:
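Background internal-marker endpoint from a 52-component HepG2 cis-reporter panel. Cells treated 24 h; reporter transcripts quantified via RT-PCR and CE fluorescence against DMSO baseline.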

Test [17] is described as follows: ATG_TCF_b_cat_CIS: Attagene CIS-FACTORIAL HepG2 Assay for human T-Cell-Factor with beta-catenin (TCF/b-cat) (AID 2282965). The conditions noted are these: HepG2 TCF/beta-catenin cis-reporter transcription, actives raise or lower the signal. In short, it runs like this: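 HepG2, transient MRTU transfection, cis-element-driven reporters (endogenous TFs). 24 h compound exposure. Readout: reporter mRNA by RT-PCR + 6-FAM primer extension, HpaI digest, capillary electrophoresis. Gain/loss fit vs DMSO baseline.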

Test [18] can be described thus: ATG_PPRE_CIS: Attagene CIS-FACTORIAL HepG2 Assay for human Peroxisome Proliferator-activated Response Element (PPRE) (AID 2282958). Particulars: HepG2 PPRE cis-element reporter, Attagene transcription factor profiling; actives raise or lower the signal. In short, it runs like this:
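HepG2, transient MRTU transfection (cis promoter elements, endogenous TFs). 24 h dosing. RNA → oligo(dT) RT → PCR → 6-FAM primer extension → HpaI digest → CE. Bidirectional fit vs DMSO.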

The nature of test [19]: ATG_RORE_CIS: Attagene CIS-FACTORIAL HepG2 Assay for human RAR-related Orphan Receptor Element (RORE) (AID 2282959). Particulars: HepG2 Attagene cis-factorial RORE reporter, mRNA; actives raise or lower the signal. In short, it runs like this:
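Transient MRTU transfection of human HepG2 liver cells (FuGene 6); 24 h compound exposure; TriZol RNA, oligo(dT) RT, PCR, FAM labeling, HpaI cut, CE fragment analysis. DMSO = negative control/baseline.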

Active and inactive are the calls of the source. The calls were made as follows: active = hit-call score of the fitted dose curve at least 0.9, where 1 is the maximum; inactive = score below 0.9.

Heat shock factor protein 1 (Homo sapiens), sequence (Q00613 whole entry, looked up): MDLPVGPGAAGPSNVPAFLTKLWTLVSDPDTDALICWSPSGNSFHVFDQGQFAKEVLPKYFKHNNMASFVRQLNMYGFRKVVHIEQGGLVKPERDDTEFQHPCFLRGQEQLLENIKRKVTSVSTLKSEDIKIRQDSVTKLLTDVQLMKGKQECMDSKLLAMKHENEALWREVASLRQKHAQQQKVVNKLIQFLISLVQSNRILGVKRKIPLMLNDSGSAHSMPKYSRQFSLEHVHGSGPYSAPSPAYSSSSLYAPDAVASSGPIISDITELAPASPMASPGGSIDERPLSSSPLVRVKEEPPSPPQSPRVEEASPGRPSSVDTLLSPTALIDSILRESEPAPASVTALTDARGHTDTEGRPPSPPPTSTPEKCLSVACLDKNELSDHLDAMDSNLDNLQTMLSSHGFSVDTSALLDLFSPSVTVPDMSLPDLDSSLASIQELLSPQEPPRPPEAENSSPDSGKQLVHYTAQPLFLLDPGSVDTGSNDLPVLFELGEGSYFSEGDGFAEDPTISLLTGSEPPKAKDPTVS
Hepatocyte nuclear factor 6 (Homo sapiens), sequence (Q9UBC0 whole entry, looked up): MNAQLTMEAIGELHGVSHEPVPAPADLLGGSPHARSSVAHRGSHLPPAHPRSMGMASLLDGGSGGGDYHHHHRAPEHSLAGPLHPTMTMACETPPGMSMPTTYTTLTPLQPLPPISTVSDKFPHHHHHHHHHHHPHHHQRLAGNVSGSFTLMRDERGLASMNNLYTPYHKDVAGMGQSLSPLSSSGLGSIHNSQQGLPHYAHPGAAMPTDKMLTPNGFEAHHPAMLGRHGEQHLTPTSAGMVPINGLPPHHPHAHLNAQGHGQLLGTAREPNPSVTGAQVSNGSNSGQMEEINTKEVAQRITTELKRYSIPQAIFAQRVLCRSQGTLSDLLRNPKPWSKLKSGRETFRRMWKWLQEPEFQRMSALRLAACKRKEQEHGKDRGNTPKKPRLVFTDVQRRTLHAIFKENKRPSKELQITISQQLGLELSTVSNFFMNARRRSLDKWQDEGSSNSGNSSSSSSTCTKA
Hypoxia-inducible factor 1-alpha (Homo sapiens), sequence (Q16665 whole entry, looked up, the tested form may be a part): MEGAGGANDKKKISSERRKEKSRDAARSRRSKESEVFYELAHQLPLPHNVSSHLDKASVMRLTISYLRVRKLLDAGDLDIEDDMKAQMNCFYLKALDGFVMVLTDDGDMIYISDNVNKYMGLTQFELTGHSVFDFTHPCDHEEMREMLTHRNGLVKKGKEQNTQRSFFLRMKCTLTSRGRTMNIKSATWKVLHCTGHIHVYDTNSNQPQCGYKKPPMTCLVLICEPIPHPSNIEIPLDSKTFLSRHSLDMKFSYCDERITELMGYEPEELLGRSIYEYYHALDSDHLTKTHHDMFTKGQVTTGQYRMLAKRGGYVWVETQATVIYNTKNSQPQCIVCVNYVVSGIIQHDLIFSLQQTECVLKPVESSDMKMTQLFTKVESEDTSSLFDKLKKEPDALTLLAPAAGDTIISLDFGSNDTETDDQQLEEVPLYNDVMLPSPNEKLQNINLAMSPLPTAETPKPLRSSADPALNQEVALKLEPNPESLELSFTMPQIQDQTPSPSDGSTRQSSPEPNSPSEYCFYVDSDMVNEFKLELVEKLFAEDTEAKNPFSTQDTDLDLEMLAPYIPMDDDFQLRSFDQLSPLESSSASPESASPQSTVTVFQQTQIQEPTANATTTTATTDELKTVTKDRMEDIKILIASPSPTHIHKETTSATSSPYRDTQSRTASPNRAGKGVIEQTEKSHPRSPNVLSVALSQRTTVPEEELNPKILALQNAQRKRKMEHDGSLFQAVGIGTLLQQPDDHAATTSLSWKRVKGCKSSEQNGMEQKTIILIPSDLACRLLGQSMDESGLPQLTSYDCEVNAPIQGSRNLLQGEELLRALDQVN
Transcription factor Sp1 (Homo sapiens), sequence (P08047 whole entry, looked up): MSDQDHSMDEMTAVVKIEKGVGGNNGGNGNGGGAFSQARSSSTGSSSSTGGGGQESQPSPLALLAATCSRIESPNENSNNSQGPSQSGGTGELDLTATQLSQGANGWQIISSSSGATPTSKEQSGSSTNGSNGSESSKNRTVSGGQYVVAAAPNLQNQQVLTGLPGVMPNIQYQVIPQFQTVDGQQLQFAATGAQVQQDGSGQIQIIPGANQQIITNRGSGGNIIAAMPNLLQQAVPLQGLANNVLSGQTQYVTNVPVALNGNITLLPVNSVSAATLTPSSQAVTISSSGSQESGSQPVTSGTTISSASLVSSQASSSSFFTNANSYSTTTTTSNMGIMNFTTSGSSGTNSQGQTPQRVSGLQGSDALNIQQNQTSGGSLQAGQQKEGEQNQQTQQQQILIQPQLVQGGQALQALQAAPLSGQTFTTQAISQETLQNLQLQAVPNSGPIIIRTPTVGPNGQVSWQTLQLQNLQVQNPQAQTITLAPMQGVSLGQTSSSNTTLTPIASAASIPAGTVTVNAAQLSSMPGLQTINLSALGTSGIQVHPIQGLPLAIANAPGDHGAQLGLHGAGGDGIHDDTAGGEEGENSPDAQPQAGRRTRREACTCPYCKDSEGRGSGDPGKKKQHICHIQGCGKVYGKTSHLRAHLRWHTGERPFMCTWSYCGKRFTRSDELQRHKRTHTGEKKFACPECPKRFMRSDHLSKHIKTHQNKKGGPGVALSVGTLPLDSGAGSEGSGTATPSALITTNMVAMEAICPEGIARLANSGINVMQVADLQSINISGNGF
Signal transducer and activator of transcription 3 (Homo sapiens), sequence (P40763 whole entry, looked up): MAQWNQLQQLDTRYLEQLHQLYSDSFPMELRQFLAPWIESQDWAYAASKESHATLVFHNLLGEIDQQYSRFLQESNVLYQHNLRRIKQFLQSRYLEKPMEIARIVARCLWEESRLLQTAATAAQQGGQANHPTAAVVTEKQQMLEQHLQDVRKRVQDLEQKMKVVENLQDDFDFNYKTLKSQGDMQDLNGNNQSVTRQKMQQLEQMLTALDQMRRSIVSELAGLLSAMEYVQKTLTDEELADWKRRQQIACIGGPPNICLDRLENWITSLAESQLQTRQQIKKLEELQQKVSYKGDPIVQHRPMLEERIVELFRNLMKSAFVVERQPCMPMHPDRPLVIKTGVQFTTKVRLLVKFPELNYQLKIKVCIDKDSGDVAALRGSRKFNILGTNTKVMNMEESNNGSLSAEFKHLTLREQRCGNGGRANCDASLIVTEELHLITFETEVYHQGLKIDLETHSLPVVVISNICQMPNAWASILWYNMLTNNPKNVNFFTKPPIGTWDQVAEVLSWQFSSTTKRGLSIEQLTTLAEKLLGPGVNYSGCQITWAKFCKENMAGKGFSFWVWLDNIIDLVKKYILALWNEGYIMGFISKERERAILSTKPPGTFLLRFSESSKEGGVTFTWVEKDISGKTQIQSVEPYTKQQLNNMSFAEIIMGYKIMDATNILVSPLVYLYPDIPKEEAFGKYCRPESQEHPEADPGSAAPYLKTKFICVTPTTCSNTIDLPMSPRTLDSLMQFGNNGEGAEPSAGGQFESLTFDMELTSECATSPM
Paired box protein Pax-6 (Homo sapiens), sequence (P26367 whole entry, looked up): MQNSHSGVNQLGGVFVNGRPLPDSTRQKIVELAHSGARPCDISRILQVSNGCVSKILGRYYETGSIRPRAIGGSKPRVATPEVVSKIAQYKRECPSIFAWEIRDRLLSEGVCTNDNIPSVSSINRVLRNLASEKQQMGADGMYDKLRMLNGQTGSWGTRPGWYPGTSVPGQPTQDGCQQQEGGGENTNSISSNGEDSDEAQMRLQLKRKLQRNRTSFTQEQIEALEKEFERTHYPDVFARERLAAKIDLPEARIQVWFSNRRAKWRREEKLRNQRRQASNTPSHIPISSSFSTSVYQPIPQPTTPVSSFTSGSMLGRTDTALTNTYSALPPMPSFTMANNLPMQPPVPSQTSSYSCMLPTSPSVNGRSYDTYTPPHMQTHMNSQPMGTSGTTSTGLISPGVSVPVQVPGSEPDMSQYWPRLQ

Regarding `CCO[Si](C)(OCC)OCC`, the compound was called inactive in test [1], in test [2], in [3], in test [4], in [5] and in test [6]. Moreover, the compound was classed as inactive in [7], in test [8], in [9], in test [10], in test [11] and in test [12]. Also, the result in test [13], in [14], in test [15], in test [16] and in [17] was inactive.
For the compound `C=CC(C)(C)C`, the result in test [1], in [2], in [3], in test [4], in test [5] and in [6] was inactive. Further, the result in [7], in [8], in test [9], in test [10], in test [11] and in [18] was inactive. The outcome in test [19], in test [12], in test [13], in test [14], in [15] and in test [17] was inactive.
Turning to `C=C(C)[C@@H]1CCC2=CCC[C@@H](C)[C@]2(C)C1`, the outcome in [1], in test [2], in test [3], in [4], in test [5] and in [6] was inactive. Moreover, the compound was called inactive in [7], in [9], in test [10], in test [19], in test [12] and in test [13]. Also, the compound was classed as inactive in test [14], in [15], in test [16] and in [17]. Also, the AC50 in test [8] was 155 µM (active); in test [11], 1.52 µM (active).
`CO[Si](OC)(OC)c1ccccc1`: the compound was classed as inactive in test [1], in [2], in [3], in [4], in [5] and in test [6]. Moreover, the compound was classed as inactive in test [7], in [8], in [9], in test [10], in [11] and in test [18]. The compound was called inactive in test [19], in [12], in [13], in [14], in test [15] and in test [16]. The compound was called inactive in [17].
For `CCOC(=O)CC(C(C)=O)C(C)=O`, the result in [1], in test [2], in [3], in test [4], in [5] and in [6] was inactive. In addition, the result in test [7], in [8], in [9], in test [10], in test [11] and in test [18] was inactive. Also, the outcome in test [19], in [13], in test [14], in [16] and in test [17] was inactive.
In the case of `CC(=O)Nc1ccc2c(c1)Cc1cc(NC(C)=O)ccc1-2`, the outcome in test [1], in [2], in [3], in test [4], in test [5] and in [6] was inactive. The compound was called inactive in [7], in test [8], in test [9], in test [10], in [11] and in test [18]. The compound was called inactive in test [19], in test [12], in test [13], in test [14], in [15] and in test [16]. In addition, in test [17], the result was inactive.
`CC(C)(Oc1ccc(C2CC2(Cl)Cl)cc1)C(=O)O` (stereo not given): the result in test [1], in test [2], in test [3], in test [4], in [5] and in [6] was inactive. The compound was classed as inactive in test [7], in [8], in [9], in test [10], in [19] and in [14]. In addition, the compound was called inactive in test [15], in test [16] and in [17]. In addition, the AC50 is 41.1 µM (active) in test [11] and 48.3 µM (active) in test [18].

Broadly, the AC50 is the concentration at which the activity in the assay is half-maximal.

The values are drawn from PubChem BioAssay (EPA / NIEHS).
